Rab9 promoter act: activators of Rab9 promoter; Huh7 Rab9 promoter-luciferase reporter, luminescence, 24 h; Potency, µM (series often up to 9.22 µM), most hits filed as activators; hit rate 2.8% among 320,000; further: nearly all actives have a fitted effect of over 60% in size
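Huh7 cells stably carrying Rab9 promoter–luciferase reporter, plated 1500 cells/well, compound added after 2 h and incubated 24 h at 37 °C; luciferase luminescence then read after 10 min with detection reagent.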
NPC1 promoter act: activators of NPC1 promoter; Huh7 NPC1 promoter luciferase reporter, 24 h; Potency, µM (doses to about 9.22 µM), hits mostly activators; hit rate 2.4% among 320,000; AID 485313; further: nearly all actives have a fitted effect of over 60% in size
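Stable NPC1-promoter luciferase Huh7 line; cpd (DMSO) 24 h, 37 °C, 5% CO2; Amplite luciferase reagent 10 min RT; luminescence readout. qHTS format.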
ELG1 genotoxic: genotoxicity induction in ELG1-luciferase HEK293T cells. hit rate 1.3% among 330,000. Potency, µM (doses to about 46 µM), usual class: activators. HEK293T ELG1-luciferase reporter, luminescence, 16 h; further: nearly all actives have a fitted effect of over 60% in size
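Quantitative HTS format in 1536-well plates. HEK293T ELG1-luciferase reporter cells receive test compound and are incubated 16 hr at 37 °C, 5% CO2; ONE-Glo added, 30 min room temperature, then luminescence read.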
FLuc counter: inhibits or activates purified firefly luciferase, miR-21 counter-screen; P08659; purified FLuc, Km substrates, luminescence inhibition; Potency, µM (doses to about 57.5 µM), hits mostly inhibitors; hit rate 6.9% among 360,000; further: nearly all actives have a fitted effect of over 55% in size
Target sequence (P08659 whole entry, looked up): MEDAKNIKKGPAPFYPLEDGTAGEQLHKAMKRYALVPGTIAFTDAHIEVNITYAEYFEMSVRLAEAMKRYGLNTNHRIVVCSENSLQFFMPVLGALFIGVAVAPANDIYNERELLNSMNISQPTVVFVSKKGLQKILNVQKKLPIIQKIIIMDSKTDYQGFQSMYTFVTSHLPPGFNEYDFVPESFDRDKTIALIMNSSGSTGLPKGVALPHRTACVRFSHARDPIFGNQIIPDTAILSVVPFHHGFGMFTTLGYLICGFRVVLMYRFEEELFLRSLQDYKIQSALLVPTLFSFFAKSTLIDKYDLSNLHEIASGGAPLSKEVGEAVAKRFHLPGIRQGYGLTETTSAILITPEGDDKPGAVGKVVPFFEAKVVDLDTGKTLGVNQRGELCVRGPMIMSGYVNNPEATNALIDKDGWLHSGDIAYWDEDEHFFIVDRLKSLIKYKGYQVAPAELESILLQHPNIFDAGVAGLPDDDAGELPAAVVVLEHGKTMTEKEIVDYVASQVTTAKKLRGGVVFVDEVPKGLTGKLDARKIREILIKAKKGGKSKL
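Purified P. pyralis luciferase, 10 nM final, with Km-level 10 uM D-luciferin and 10 uM ATP in 50 mM Tris acetate pH 7.5, 10 mM Mg acetate, 0.01% Tween-20, 0.05% BSA; 6-point qHTS titration about 60 µM downward; luminescence read.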
SMN2 splice up: increases expression of the SMN2 splice variant; HEK293 SMN2-luciferase splicing reporter, luminescence, 30-36 h; Potency, µM (top dose mostly 46.1 µM), most hits filed as activators; hit rate 2.8% among 210,000; further: nearly all actives have a fitted effect of over 55% in size
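qHTS luciferase splicing reporter: luminescence rises when SMN2 exon 7 is included in transfected HEK293 cells. Compound exposure lasted 30-36 h at 37C, with 4.5 mM final sodium butyrate as control, followed by a ONE-Glo read.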
p53 reactivator: mutant p53 re-activation in reporter cells | H1299 p53-A138V BP100-luciferase reporter, luminescence, 24 h | Potency, µM (doses to about 92.2 µM), actives largely listed as activators | hit rate 0.063% among 320,000 | AID 504706; further: nearly all actives have a fitted effect of over 45% in size
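H1299 (p53-null), stable ts p53-A138V + BP100-Luc; 1000 cells/well, Opti-MEM/10% FBS; cpd 4 pt, 1:5; 24 h, 37 deg C, 5% CO2; detection reagent 10 min RT; luminescence.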
A number is an active result; [ ] = dose if it differs, or a comment. Compounds with a hit are over-represented: about 7.4% of the library has one in this group of screens. The call rests on the fitted dose curve; in most records, active means well fitted curve in the direction sought with a large enough effect; inconclusive means small, poorly fitted or top-dose-only effect, or another doubt; inactive means no such curve, though single readings can be large; an effect the other way counts as inactive or inconclusive.

How did Clc1ccc(Nc2nc3cccnc3s2)cc1 do in these assays?
Rab9 promoter act: 2.5µM; NPC1 promoter act: 2.8µM; ELG1 genotoxic: inconclusive; FLuc counter: inconclusive; SMN2 splice up: 13µM; p53 reactivator: inconclusive

What do the screens show for `Cc1cccc(C(=O)N(Cc2ccco2)Cc2ccccc2F)c1`?
FLuc counter: inactive; SMN2 splice up: inactive

What do the screens show for `c1ccc(SCc2nc3ccccc3s2)nc1`?
Rab9 promoter act: 1.26µM; NPC1 promoter act: 3.55µM; ELG1 genotoxic: inconclusive; FLuc counter: 4.78µM; p53 reactivator: inconclusive

Results for O=C(CCSc1ccc(Cl)cc1)NC1CCCCC1 ?
Rab9 promoter act: inactive; NPC1 promoter act: inactive; ELG1 genotoxic: inactive; FLuc counter: inactive; SMN2 splice up: inactive; p53 reactivator: inactive

Results for CCOC(=O)N1CCc2c(sc3c2c(=O)n(-c2ccc(F)cc2)c(=O)n3CC(=O)c2ccc(Cl)cc2)C1 ?
FLuc counter: inactive; SMN2 splice up: inactive

What do the screens show for `COc1ccc(NC(=S)N2CCC(C(=O)c3ccc(C)cc3)CC2)cc1`?
Rab9 promoter act: inactive; NPC1 promoter act: inactive; ELG1 genotoxic: inactive; FLuc counter: inconclusive

What do the screens show for `COc1ccc(OCc2cc(C(=O)N(C)C(C)c3ccon3)no2)c(Cl)c1` (centres undefined)?
Rab9 promoter act: 2.5µM; NPC1 promoter act: inconclusive; ELG1 genotoxic: inconclusive; FLuc counter: 13µM; p53 reactivator: inactive

Results for Cc1ccc2c(=O)cc(C(=O)Nc3ccc(S(=O)(=O)Nc4nc(C)cc(C)n4)cc3)oc2c1 ?
FLuc counter: inactive; SMN2 splice up: inactive

How did CCOC(=O)c1c(-c2ccccc2)oc2ccc(NS(=O)(=O)c3ccc(C)cc3C)cc12 do in these assays?
FLuc counter: inactive; SMN2 splice up: inactive

Results for COc1ccc(C2NN=C(c3ccc(C)cc3)S2)cc1 (centres undefined) ?
Rab9 promoter act: 0.63µM; NPC1 promoter act: inactive; ELG1 genotoxic: inconclusive; FLuc counter: 1.2µM; p53 reactivator: inconclusive

How did COc1cc(C(=O)NC2=NCCS2)cc(OC)c1OC do in these assays?
Rab9 promoter act: inactive; NPC1 promoter act: inactive; ELG1 genotoxic: inactive; FLuc counter: inactive; SMN2 splice up: inconclusive; p53 reactivator: inactive

Results for O=C(Nc1ccccn1)c1ccc(NC(=O)c2ccco2)cc1 ?
Rab9 promoter act: 2.24µM; NPC1 promoter act: 2.24µM; ELG1 genotoxic: inconclusive; FLuc counter: 10.7µM; SMN2 splice up: 12.6µM; p53 reactivator: inconclusive

Results for Cc1ccc2nc(NC(=O)CN3C(=O)NC4(CCCCC4)C3=O)sc2c1 ?
Rab9 promoter act: inactive; NPC1 promoter act: inactive; ELG1 genotoxic: inactive; FLuc counter: 5.36µM; p53 reactivator: inactive

How did COc1cc(C(=O)Nc2ccccn2)cc(OC)c1OC do in these assays?
Rab9 promoter act: inactive; NPC1 promoter act: inactive; ELG1 genotoxic: inactive; FLuc counter: inactive; SMN2 splice up: inactive; p53 reactivator: inactive

Results for Cc1ccc(C2=CC(c3ccccc3C)n3c(nc4ccccc43)N2)cc1 (centres undefined) ?
FLuc counter: 6µM

Results for COc1ccc(NC(=O)Cn2cc(C(=O)C3CCCCC3)c3ccccc32)cc1 ?
FLuc counter: inactive; SMN2 splice up: inactive

How did CCn1c(CC(=O)Nc2ccc(F)cc2)nnc1SCC(=O)Nc1nnc(C)s1 do in these assays?
Rab9 promoter act: inactive; NPC1 promoter act: inactive; ELG1 genotoxic: inactive; FLuc counter: inactive; p53 reactivator: inactive

Results for N#C/C(=C(/N)Sc1ccc(N)cc1)c1ccccc1C(F)(F)F ?
SMN2 splice up: inactive

How did O=C(OCC(=O)N1CCN(C(=O)c2ccco2)CC1)c1cc(-c2ccc(F)cc2)nc2ccccc12 do in these assays?
Rab9 promoter act: inactive; NPC1 promoter act: inactive; ELG1 genotoxic: inactive; FLuc counter: 11µM; SMN2 splice up: inactive; p53 reactivator: inactive

Results for O=C(OCC(F)(F)F)[C@H](O)[C@@H](O)C(=O)OCC(F)(F)F ?
SMN2 splice up: inactive

Results for O=C(NCc1ccco1)c1cc(-c2ccc(Cl)cc2)on1 ?
Rab9 promoter act: inconclusive; NPC1 promoter act: 3.2µM; ELG1 genotoxic: inactive; FLuc counter: inactive; SMN2 splice up: inactive; p53 reactivator: inactive

Results for Cc1ccc(C(=O)Nc2ncc(Cc3ccccc3)s2)o1 ?
Rab9 promoter act: 3.16µM; NPC1 promoter act: 1.41µM; ELG1 genotoxic: inconclusive; FLuc counter: 0.953µM; p53 reactivator: inconclusive

What do the screens show for `Cc1c(C(=O)OC2CCCCC2)[nH]c2c1C(=O)CC(C)(C)C2`?
FLuc counter: inactive; SMN2 splice up: inactive

Results for c1cc(-c2cccs2)nc(-c2cccs2)c1 ?
Rab9 promoter act: inactive; NPC1 promoter act: inactive; ELG1 genotoxic: inactive; FLuc counter: 15µM; SMN2 splice up: inactive; p53 reactivator: inconclusive

How did CCc1cccc(N2C(=O)N(CC(=O)NCc3cccc(OC)c3OC)c3ccccc3S2(=O)=O)c1 do in these assays?
FLuc counter: inactive

Results for Fc1cccc(F)c1CSc1nc2ccccc2[nH]1 ?
Rab9 promoter act: 1µM; NPC1 promoter act: 1.41µM; ELG1 genotoxic: inconclusive; FLuc counter: inconclusive; SMN2 splice up: 10µM; p53 reactivator: inconclusive

How did Cc1ccc(-n2cc(CNC(C)c3cnn(C)c3C)c(-c3ccc(F)cc3)n2)cc1 (centres undefined) do in these assays?
Rab9 promoter act: inactive; NPC1 promoter act: inactive; ELG1 genotoxic: inactive; FLuc counter: 15.1µM; p53 reactivator: inactive

How did CCc1cc2c(cc3c(=O)n(CCCC(=O)NCc4cccc(Br)c4)ncn32)s1 do in these assays?
FLuc counter: inconclusive; SMN2 splice up: inactive

Results for O=C(NCC1CCCO1)c1cc(-c2ccccc2)nc2ccc(Br)cc12 (centres undefined) ?
Rab9 promoter act: inactive; NPC1 promoter act: inactive; ELG1 genotoxic: inactive; FLuc counter: 2.39µM; p53 reactivator: inactive

Results for CCCCNC(=O)Nc1ccccc1CC ?
Rab9 promoter act: inactive; NPC1 promoter act: inactive; ELG1 genotoxic: inactive; FLuc counter: inactive; p53 reactivator: inactive

How did Cc1ccccc1-c1noc(C2CCCCC2)n1 do in these assays?
Rab9 promoter act: inactive; NPC1 promoter act: inactive; ELG1 genotoxic: inactive; FLuc counter: 17µM; SMN2 splice up: inactive; p53 reactivator: inactive

How did Cc1ccc2scc(N3CCCCC3C)c(=O)c2c1 (centres undefined) do in these assays?
FLuc counter: 0.953µM

Results for COC(=O)c1c(NC(=O)CN(C)CC(=O)Nc2ccc(C)cc2)sc2c1CCC(C)C2 (centres undefined) ?
Rab9 promoter act: inactive; NPC1 promoter act: inactive; ELG1 genotoxic: inactive; FLuc counter: inactive; p53 reactivator: inactive

How did CC(C)n1c(SCC(=O)Nc2ccc(N3CCOCC3)cc2)nnc1-c1ccco1 do in these assays?
Rab9 promoter act: inactive; NPC1 promoter act: inactive; ELG1 genotoxic: inactive; FLuc counter: inconclusive; p53 reactivator: inactive
